Source: PubChem BioAssay (National Center for Advancing Translational Sciences (NCATS))
FBPA Giardia inh – Giardia lamblia aldolase inhibition | Potency, µM (series often up to 59.6 µM), without a hit: at the highest dose activity, negative = inhibition, actives largely listed as inhibitors | AID 2451 | hit rate 0.71% among 290,000 | purified Giardia FBPA | A8B2U2; note: potency is the fitted concentration of half-maximal effect; nearly all actives have a fitted effect of over 55% in size
Target sequence (A8B2U2 whole entry, looked up): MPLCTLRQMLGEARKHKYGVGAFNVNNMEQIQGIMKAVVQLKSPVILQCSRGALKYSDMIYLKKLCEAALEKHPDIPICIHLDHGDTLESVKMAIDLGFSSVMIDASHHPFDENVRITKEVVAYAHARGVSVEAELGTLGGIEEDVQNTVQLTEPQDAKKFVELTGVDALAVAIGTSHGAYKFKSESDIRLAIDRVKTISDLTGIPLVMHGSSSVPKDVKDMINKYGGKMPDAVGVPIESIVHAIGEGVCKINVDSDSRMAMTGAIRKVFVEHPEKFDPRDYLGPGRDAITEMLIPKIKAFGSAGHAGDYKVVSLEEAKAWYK
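Giardia FBPA (40 nM reagent) was preincubated 10 min at RT with compound (up to 57.5 uM final), then substrate plus GAPDH/TPI/NAD/arsenate coupling system with diaphorase/resazurin was added; resorufin fluorescence (525/598 nm) was read after 20 min.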
RE007 growth inh – less growth of the S. pombe RE007 Vpr strain; hit rate 0.21% among 360,000; Potency, µM (series often up to 92.2 µM), for the others: at the top dose activity change, negative = less growth, actives largely listed as inhibitors; S. pombe RE007 Vpr strain, BacTiter-Glo ATP luminescence, 24 h; active = well fitted falling curve with a large enough effect; inconclusive = small, poorly fitted or top-dose-only effect; inactive = no such curve, though single readings can be large or run the other way; note: potency is the fitted concentration of half-maximal effect; nearly all actives have a fitted effect of over 50% in size
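Fission yeast strain RE007, carrying one chromosomally integrated HIV-1 vpr copy, was seeded at OD 0.01 in PMG+AL medium with 23 nL pinned compound. After 24 h at 30 °C and 99% humidity, viability was read by BacTiter-Glo luminescence.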
Tb PYK inh – inhibitors of Trypanosoma brucei pyruvate kinase; Q57TT1; TbPYK enzyme, Kinase-Glo Plus ATP luminescence, 45 min; Potency, µM (series often up to 76.8 µM), without a hit: at the highest dose activity, negative = inhibition, usual class: inhibitors; hit rate 0.12% among 410,000; note: potency is the fitted concentration of half-maximal effect; nearly all actives have a fitted effect of over 50% in size
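Assay buffer: 50 mM TEA pH 7.2, 100 mM KCl, 10 mM MgCl2, 0.05% BSA, 0.01% Tween-20. Pyruvate kinase from T. brucei plus substrate met compound, then ADP (130 uM final). Luminescence was read post 45 min RT.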
FMDV antiviral – antivirals against foot and mouth disease virus | hit rate 1.2% among 410,000 | Potency, µM (titrated, usually from 57.9 µM), without a hit: top-dose activity change, negative = inhibition, actives largely listed as inhibitors | FMDV antiviral cell-based qHTS; calls by dose curve; tested in HEK293T cells; note: read-out not given here; potency is the fitted concentration of half-maximal effect; nearly all actives have a fitted effect of over 45% in size
HCMV antiviral – blocks human cytomegalovirus replication. HFF cells, HCMV-luciferase reporter, 72 h; stronger effect = lower value. AID 1259415. activity change, negative = inhibition, % at 57.5 µM. hit rate 4.5% among 410,000; in the data active = activity change below about -60%; inconclusive = no clear call, values can overlap the other calls; inactive = above about -39%
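Steps: HFFs plated, 16 h 37C; compounds added; HCMV-luciferase added to MOI 1 PFU/cell; 72 h 37C; OneGlo reagent, 5 min room temperature; luminescence read, normalized to controls.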
Sm TGR block – inhibitors of Schistosoma mansoni thioredoxin glutathione reductase | Q962Y6 | purified TGR, DTNB reduction, TNB absorbance 405 nm | Potency, µM (doses to about 114 µM), for inactives: at the highest dose activity change, negative = inhibition, hits mostly inhibitors | hit rate 3% among 360,000 | AID 485364; note: potency is the fitted concentration of half-maximal effect; nearly all actives have a fitted effect of over 60% in size
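Kinetic colorimetric format: TGR-catalysed, NADPH-driven DTNB reduction monitored via TNB absorbance. Enzyme dispensed at 20 nM; compound exposure 15 min at room temperature before reaction start.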
An asterisk follows results filed as active; ? = inconclusive; . = no result given; + = active, no number; ! = a repeat was not active; [ ] = remark or other dose. Hits are enriched below; roughly 7.7% of the tested compounds scored in any of these assays. Unless noted, calls come from the whole dose curve; as a rule, active = well fitted curve in the direction sought with a large enough effect; inconclusive = small, poorly fitted or top-dose-only effect, or another doubt; inactive = no such curve, though single readings can be large; an effect the other way counts as inactive or inconclusive. % is set by controls: 0 for no effect and ±100 for the full control effect.

SMILES | FBPA Giardia inh | RE007 growth inh | Tb PYK inh | FMDV antiviral | HCMV antiviral | Sm TGR block
COCCCNC(=O)c1ccc(Cn2c(=O)c3ccccc3n(Cc3ccccc3C)c2=O)cc1 | 11.0% | 47.3% | 1.6% | -2.7% | -95.5*! | -2.7%
CCCCCCCCC#CCC#CCC#CCCCC(=O)O | 5.5% | . | . | -3.6%[6.7 µM] | . | .
COc1ccc(/C=C(\C#N)C(=O)OCC(=O)Nc2c(C)cccc2C)cc1 | 1.0% | 7.0% | 3.9% | -23.2% | -61.4* | 0.4%
O=C(Nc1ccc(Cl)c(Cl)c1)c1ccco1 | -6.8% | ? | -3.9% | 0.0% | 23.0 | 3.5%
O=C(Nc1cc(C(=O)N2CCN(CCO)CC2)c2c(c1)ncn2C1CCCC1)c1ccccc1 | . | . | . | -11.8% | . | .
COc1ccc(/C=C/C(=O)Nc2cccc(S(=O)(=O)N3CCOCC3)c2)cc1OC | . | 2.2% | -0.7% | ? | 4.3 | -0.2%
O=c1[nH]ccc2c(S(=O)(=O)N3CCCNCC3)cccc12 | -2.8% | . | . | -22.3% | . | .
COc1ccc(/C=C(/C(=O)c2cccs2)N2C=CC=CC2=C(C#N)C#N)cc1 | -4.3% | 0.5% | -22.0% | -17.9% | -60.1* | 0.282µM*
Cc1nc2scc(-c3ccc(C(C)(C)C)cc3)c2c(=O)n1N | -10.7% | -4.9% | 4.6% | -28.4% | -78.1* | -3.3%
COCCCNC(=O)C[C@H]1C[C@H](C(=O)N2CCCCC2)[C@@]2(CCc3ccccc3)c3[nH]c4cc(-c5ccco5)ccc4c3CCN2C1=O | . | -2.0% | -8.8% | -15.1% | -27.7 | .
Fc1ccc(-c2nn(-c3ccccc3)cc2CNCc2ccccc2)cc1 | 1.5% | -12.0% | -16.1% | 85.4% | ? | .
COc1ccc(NC(=O)c2cc(S(=O)(=O)NCCC3=CCCCC3)ccc2F)cc1 | . | . | 0.2% | -8.4% | -79.6* | -3.8%
CCC(C(=O)N1CCN(c2cc(Cl)ccc2C)CC1)n1nc(C)c2sc3ccccc3c2c1=O (stereo not given) | . | . | -3.7% | 0.0% | 16.6 | 0.1%
Cc1cc(C)nc(Sc2nc(Nc3ccccc3)nc(Sc3nc(C)cc(C)n3)n2)n1 | 0.7% | 8.1% | -1.2% | -10.8% | -72.4* | -9.6%
CCCCNC(=O)C(CC)Sc1nnc(-c2cccc(F)c2)c(-c2cccc(F)c2)n1 (stereo not given) | . | . | 0.4% | -17.6% | 6.4 | 13.2%
CCN1C(=O)[C@H]2[C@@H](c3ccc(-c4ccc(OC)cc4)cc3)N3CCC[C@@]3(C(=O)OC)[C@H]2C1=O | . | 8.6% | 3.5% | -9.3% | -100.9* | ?
COC(=O)C1=C(C)N(Cc2ccc(C(F)(F)F)cc2)C(=NCc2ccccc2)NC1c1cccc(Cl)c1 (stereo not given) | . | . | . | . | -100.5* | .
O=C1c2ccccc2C(=O)c2c(NCCCN(CCO)CCO)cccc21 | -0.3% | -27.2% | -7.2% | ? | -102.8* | -8.3%
COCCCNC(=S)N1CCN(c2nc(-c3ccccc3)cs2)CC1 | 2.1% | -0.5% | -10.7% | ? | -67.4* | 2.8%
COc1ccc(C)cc1NS(=O)(=O)c1cnc(N)nc1 | . | . | 5.3% | -10.3% | -25.0 | 3.1%
O=C(NCCN1CCOCC1)c1ccc(/C=C2\Sc3ccccc3N(Cc3ccccc3F)C2=O)cc1 | 5.2% | 5.4% | 1.8% | ? | -34.9 | -2.1%
O=C(NCc1ccccc1Cl)C(=O)NCC(c1ccco1)S(=O)(=O)c1cccs1 (stereo not given) | . | . | 1.3% | 0.0% | 4.7 | 31.6µM*
OCCCn1c(CCNc2nc(-c3ccc(Cl)cc3)cs2)nc2cc(C(F)(F)F)ccc21 | . | 3.7% | 0.2% | -14.7% | -62.5* | .
CC(C)(C)C1CCC(=NNC(=S)NCc2ccccc2)CC1 (stereo not given) | -19.6% | 3.0% | -1.0% | -23.3% | -62.5* | -15.2%
Cc1ccc(C(C)C)n1C(=O)OC(C)(C)C | 0.0%[12.9 µM] | . | . | . | . | .
SMILES | FBPA Giardia inh | RE007 growth inh | Tb PYK inh | FMDV antiviral | HCMV antiviral | Sm TGR block
Cc1cc(N/N=C/c2ccc(F)cc2)nc(-n2nc(C)cc2C)n1 | 6.6% | -2.5% | 0.9% | 0.0% | -96.4* | 29.5%
COc1ccc(-c2nc3cnc(OC)nc3n(Cc3cccc(OC)c3)c2=O)cc1 | -9.2% | . | -4.2% | -4.3% | . | .
O=C(CSc1nc(-c2cccs2)cc(C(F)(F)F)n1)NCc1ccco1 | 8.5% | 9.0% | 2.1% | . | -75.4* | ?
CCc1ccc(OCC2NCCc3cc(OC)c(OC)cc32)cc1 (stereo not given) | -3.6% | 4.1% | 4.3% | -22.4% | -89.6* | -21.7%
CCNC(=O)COc1cccc2ccccc12 | -1.1% | -19.4% | 1.6% | 4.0% | -69.3* | 0.0%
CNS(=O)(=O)c1ccc(OC)c(-c2nnc3c4ccccc4c(C)nn23)c1 | -0.1% | -2.5% | -3.7% | 30.3% | 202.9 | 9.4%
CCCn1c(=N)c(C(=O)NC(C)c2ccccc2)cc2c(=O)n3ccccc3nc21 (stereo not given) | . | . | -4.8% | -11.5% | -1.1 | 8.1%
Cc1ccc(NS(=O)(=O)c2ccc(C(=O)NC3CCN(Cc4ccccc4)CC3)cc2)cc1 | . | 17.2% | -3.0% | ? | -92.1* | .
COc1ccc(-c2ccc(=O)n(CC(=O)Nc3ccccc3C(F)(F)F)n2)cc1 | . | . | -4.4% | -2.1% | 1.5 | 6.8%
COc1ccc(N=Cc2[nH]c3ccccc3c2O)cc1 | 14.1µM* | -8.0% | -25.7% | 23.2% | 36.7 | ?
CC1CC(C)(O)CC(C(O)CC2CC(=O)NC(=O)C2)C1=O (stereo not given) | . | ? | -6.1% | ? | -74.8* | .
O=C(COc1ccc(C(=O)c2ccccc2)cc1)NC1CCCCC1 | -0.4% | 1.7% | -7.0% | -18.2% | -83.8* | -0.1%
CCCCn1c(O)c(C(C)=NCCN2CCCCC2)c(=O)[nH]c1=O | -1.2% | 3.8% | 1.4% | -3.3% | -9.4 | ?
CCC/C=C1\CCCOC(C(=O)NCc2ccccc2)(C(F)(F)F)C1 (stereo not given) | -2.2% | . | . | . | . | .
S=c1[nH]nc2ccc3ccccc3n12 | . | -10.2% | 7.08µM* | -1.5% | 49.1 | .
CN(CCNC(=O)c1cc2c(=O)n(C)c3ccccc3c2n1C)Cc1ccccc1 | -4.2% | -15.6% | 0.6% | -29.3% | 44.0 | 28.2µM*
COCCN1C(=O)COCc2cc(-c3cnn(C)c3)ccc21 | . | . | . | . | 20.7 | .
